Active and inactive are the calls of the source.
Key:
[1] = anti-His antibody binders, primary screen, artefact control for SMM control protein annotation, biochemical, small-molecule microarray, 635 nm fluorescence (AID 1128); details: anti-His Alexa647 antibody binding, higher = more signal;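 note: score merges feature fluorescence with signal-to-noise for each printed compound spot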
[2] = test system: Human papillomavirus type 1a E7 protein (residues 1-88); assay: HPV1a E7 small-molecule binders, primary screen, biochemical, small-molecule microarray, residues 1-88, 635 nm (AID 1129); details: small-molecule microarray binding, fluorescence 635 nm; higher = more signal
[3] = target: Focal adhesion kinase 1 (Homo sapiens) (UniProt Q05397); assay: small-molecule microarray binders of FAK, primary screen, biochemical, 635/667 nm fluorescence, BSA, DTT (AID 1130); details: PTK2 binding, 635 nm fluorescence, higher = more signal;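 note: composite of spot emission at 667 nm and signal to noise over triplicate slides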
[4] = test system: Fibrinogen (Alexa647-labelled); assay: fibrinogen binders on compound microarrays, profiling panel, artefact control for SMM control-protein annotation, biochemical, small-molecule microarray, 635/667 nm fluorescence (AID 1131); details: fibrinogen-A647 binding fluorescence, higher = more signal;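 note: z-score merges 667 nm fluorescence with per-spot signal-to-noise over triplicate slides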
[5] = target: Follistatin (Homo sapiens) (UniProt P19883); assay: follistatin binders on small-molecule microarrays, primary screen, biochemical, small-molecule microarray, 635/667 nm fluorescence (AID 1132); details: FST binding, 635 nm fluorescence, higher = more signal
[6] = target: Fibroblast growth factor 2 (Homo sapiens) (UniProt P09038); assay: FGF2 binders on small-molecule microarrays, primary screen, biochemical, small-molecule microarray, 635/667 nm fluorescence (AID 1133); details: small-molecule microarray binding, FGF2, fluorescence 635/667; higher = more signal
[7] = mitochondrial membrane potential change in A549 cells, profiling panel, cell-based, JC-1 fluorescence, basal, 24 h, 100 nL (AID 1138); details: higher = more signal;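 note: A549 lung adenocarcinoma cells under basal conditions with no added stimulus; test concentration not given here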
Lefty1 = Lefty1 binders on small-molecule microarrays, primary screen, biochemical, small-molecule microarray, 635/667 nm fluorescence (AID 1139); details: small-molecule microarray binding, fluorescence 635/667; higher = more signal
[8] = test system: wheat germ agglutinin (Triticum aestivum), Alexa647-labelled; assay: wheat germ agglutinin binders on compound microarrays, profiling panel, artefact control for SMM control-protein annotation, biochemical, small-molecule microarray, 635/667 nm fluorescence (AID 1140); details: WGA-A647 binding, 635 nm fluorescence, higher = more signal;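 note: score merges 667 nm feature emission with signal to noise over triplicate slides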
[9] = target: Luciferin 4-monooxygenase (Photinus pyralis) (UniProt P08659); assay: firefly luciferase enzyme inhibitors, primary screen, biochemical, luminescence, purified enzyme, 2006 set (AID 1141); details: SteadyGlo luminescence, 30 min, higher = more signal, called active from +8 up or from −8 down;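 note: cell-free assay with purified firefly luciferase at 100 ng per well in PBS; test concentration not given here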
Sequence of Luciferin 4-monooxygenase (Photinus pyralis) (P08659 whole entry, looked up): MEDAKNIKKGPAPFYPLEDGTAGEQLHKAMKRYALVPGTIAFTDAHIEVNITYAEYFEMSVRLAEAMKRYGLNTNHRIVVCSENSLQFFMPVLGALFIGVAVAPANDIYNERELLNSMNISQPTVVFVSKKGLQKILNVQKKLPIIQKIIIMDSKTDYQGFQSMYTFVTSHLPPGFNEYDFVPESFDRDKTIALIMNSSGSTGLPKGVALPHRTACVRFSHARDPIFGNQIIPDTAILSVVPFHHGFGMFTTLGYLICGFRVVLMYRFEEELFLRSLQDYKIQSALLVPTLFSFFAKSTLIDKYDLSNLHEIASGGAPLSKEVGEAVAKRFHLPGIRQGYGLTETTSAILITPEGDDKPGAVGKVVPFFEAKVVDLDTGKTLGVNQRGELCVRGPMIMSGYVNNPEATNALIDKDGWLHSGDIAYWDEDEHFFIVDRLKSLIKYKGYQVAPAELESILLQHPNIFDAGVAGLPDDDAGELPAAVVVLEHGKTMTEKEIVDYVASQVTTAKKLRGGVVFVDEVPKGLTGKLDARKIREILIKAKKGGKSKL

Sequence of Fibroblast growth factor 2 (Homo sapiens) (P09038 whole entry, looked up): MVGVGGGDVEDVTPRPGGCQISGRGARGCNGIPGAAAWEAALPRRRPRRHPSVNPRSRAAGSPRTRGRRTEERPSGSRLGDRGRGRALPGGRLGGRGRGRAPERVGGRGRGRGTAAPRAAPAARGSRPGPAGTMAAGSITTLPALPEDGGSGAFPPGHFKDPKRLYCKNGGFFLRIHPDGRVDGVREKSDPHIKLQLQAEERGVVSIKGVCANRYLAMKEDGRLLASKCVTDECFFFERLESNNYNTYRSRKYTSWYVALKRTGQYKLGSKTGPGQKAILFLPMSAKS
Sequence of Focal adhesion kinase 1 (Homo sapiens) (Q05397 whole entry, looked up): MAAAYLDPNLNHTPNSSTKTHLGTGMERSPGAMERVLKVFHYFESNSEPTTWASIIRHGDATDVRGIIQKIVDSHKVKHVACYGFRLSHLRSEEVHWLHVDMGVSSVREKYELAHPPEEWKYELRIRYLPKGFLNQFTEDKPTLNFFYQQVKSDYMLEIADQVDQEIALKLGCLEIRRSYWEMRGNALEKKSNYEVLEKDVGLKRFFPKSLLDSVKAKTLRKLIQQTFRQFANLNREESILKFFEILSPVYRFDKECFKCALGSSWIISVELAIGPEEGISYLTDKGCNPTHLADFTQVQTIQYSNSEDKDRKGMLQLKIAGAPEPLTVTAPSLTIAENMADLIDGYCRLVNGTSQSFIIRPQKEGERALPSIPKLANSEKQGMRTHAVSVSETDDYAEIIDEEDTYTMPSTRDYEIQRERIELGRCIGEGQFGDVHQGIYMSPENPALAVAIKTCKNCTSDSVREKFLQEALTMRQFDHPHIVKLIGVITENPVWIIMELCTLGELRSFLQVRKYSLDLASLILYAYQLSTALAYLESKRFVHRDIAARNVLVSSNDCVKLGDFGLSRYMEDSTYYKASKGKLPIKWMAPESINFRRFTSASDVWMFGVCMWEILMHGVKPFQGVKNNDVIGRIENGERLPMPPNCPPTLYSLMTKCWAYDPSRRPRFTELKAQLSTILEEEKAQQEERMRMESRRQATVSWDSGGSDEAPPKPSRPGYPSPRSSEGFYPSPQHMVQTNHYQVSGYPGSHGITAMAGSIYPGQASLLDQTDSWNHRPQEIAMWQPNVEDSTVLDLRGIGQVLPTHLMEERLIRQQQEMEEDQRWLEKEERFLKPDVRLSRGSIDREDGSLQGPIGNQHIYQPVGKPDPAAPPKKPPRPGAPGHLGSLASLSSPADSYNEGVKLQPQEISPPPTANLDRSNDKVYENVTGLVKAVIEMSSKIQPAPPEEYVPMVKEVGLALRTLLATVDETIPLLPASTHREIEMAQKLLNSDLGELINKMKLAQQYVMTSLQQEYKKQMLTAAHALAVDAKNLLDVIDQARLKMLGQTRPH
Sequence of Follistatin (Homo sapiens) (P19883 whole entry, looked up): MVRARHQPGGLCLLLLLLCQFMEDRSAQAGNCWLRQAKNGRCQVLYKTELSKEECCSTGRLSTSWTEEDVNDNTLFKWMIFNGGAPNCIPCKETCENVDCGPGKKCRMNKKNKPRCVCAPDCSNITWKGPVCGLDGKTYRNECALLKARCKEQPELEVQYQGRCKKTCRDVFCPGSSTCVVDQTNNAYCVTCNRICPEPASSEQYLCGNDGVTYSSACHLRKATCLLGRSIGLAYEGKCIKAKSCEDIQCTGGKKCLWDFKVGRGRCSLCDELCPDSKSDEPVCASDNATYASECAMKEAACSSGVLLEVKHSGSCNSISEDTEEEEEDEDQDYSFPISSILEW

SMILES	composite z-score [1]	composite z-score [2]	composite z-score [3]	composite z-score [4]	composite z-score [5]	composite z-score [6]	z-score [7]	composite z-score (Lefty1)	composite z-score [8]	z-score [9]
C=CCC(OC(C)=O)[C@@H]1[C@@H](N(Cc2cccc3ccccc23)C(=O)c2ccc(-c3ccccc3)cc2)c2cc(OCCCO)ccc2N1C(=O)c1ccc2ccccc2c1 (stereo not given in full)	-0.165	0.233	0.299	0.66	0.906	-0.0101	0.0927	0.389	0.0002	0.797 (inactive)
Oc1ccc2cc[n+](Cc3sc4ccccc4c3Cl)cc2c1	-0.146	-0.537	0.703	-0.462	1.33	0.567	-0.832	0.506	1.14	-0.226 (inactive)
CC(C)(C)OC(=O)CC[C@]1(C(=O)N2CCOCC2)N=C(c2ccc(OCCCO)cc2)O[C@H]1c1ccccc1N=[N+]=[N-]	2.82	1.27	0.566	0.946	1.18	0.449	2.26	0.146	1.02	-9.23 (active)
CC(C)N1C(=O)C[C@@](C(=O)NCC(F)(F)F)(c2ccc([N+](=O)[O-])cc2)[C@H]1c1ccc(CO)cc1	-0.203	0.38	0.611	0.0938	0.409	-0.432	-0.279	0.343	0.351	1.58 (inactive)
C=C(COC)C(=O)CC[C@@H](OC(C)=O)c1ccc(CO)o1	-0.555	-0.724	-0.285	0.966	1.33	1.32	-0.57	1.73	0.397	-1.15 (inactive)
C=C(C(=O)CC[C@@H](OC(=O)c1cccnc1)c1ccccc1OCCO)C(C)C	-0.242	0.131	-0.0995	0.0673	0.719	0.647	-0.102	1.23	0.486	-0.484 (inactive)
CCOC(=O)C1=C[C@@H](C(C)(C)C)N(S(=O)(=O)c2ccc(C)cc2)[C@H]1c1ccc(F)cc1	0.416	1.21	-0.225	0.939	1.05	0.553	3.65	0.96	0.723	1.53 (inactive)
CNS(=O)(=O)c1ccc(C)cc1	-0.0728	0.668	-0.163	-0.212	0.884	0.917	1.55	0.39	0.0044	-1.2 (inactive)
COC(=O)[C@@]1(Cc2ccc(OC)cc2)[C@H]2c3cc(C(=O)N(C)C)n(C)c3C[C@H]2CN1C(=O)c1ccccc1	0.392	1.27	0.698	0.97	1.22	0.0022	1.05	0.146	1.11	1.82 (inactive)
C=CC[C@]1(C(=O)NCc2ccccc2)N=C(c2ccc(OCCCO)cc2)O[C@H]1c1ccccc1N=[N+]=[N-]	2.39	1.22	0.618	0.971	1.23	-0.26	0.34	0.194	1.23	-8.88 (active)
CC(C)C[C@@H]1NC(=O)[C@@H]2C[C@H](C(=O)NCc3ccc(F)cc3)[C@H](c3cccc(OCCO)c3)N2C1=O	2.05	0.135	0.379	-0.373	1.47	1.46	1.87	0.616	-0.129	-0.976 (inactive)
C=CCNC(=O)[C@@H]1[C@H]2C(=O)O[C@H](c3ccccc3)[C@H](c3ccccc3)N2[C@H](c2ccccc2OCCO)[C@@]12C(=O)N(C(=O)OCCOC)c1ccccc12	0.439	1.2	-0.0723	0.979	1.39	1.49	0.432	1.29	0.478	-0.549 (inactive)
O=C1O[C@H](c2ccccc2)[C@H](c2ccccc2)N2[C@H]1[C@@H](C(=O)N1CCCCCCC1)[C@]1(C(=O)Nc3ccc(C#CCCO)cc31)[C@H]2c1ccccc1OCCO	3.55	1.36	5.56	1.02	1.58	1.16	0.372	1.93	1.64	-1.35 (inactive)
C=CCOC(=O)[C@H]1[C@@H]2C(=O)O[C@@H](c3ccccc3)[C@@H](c3ccccc3)N2[C@@H](c2ccc(OCCOC(=O)[C@@H]3C[C@@H]4C(=O)N[C@@H](CCCCNC(C)=O)C(=O)N4[C@@H]3c3ccc(O)cc3)cc2)[C@]12C(=O)Nc1ccccc12	3.17	1.22	1.14	0.76	1.25	1.49	-1.55	1.23	0.8	-0.907 (inactive)
COCCCNC(=O)[C@@H]1c2ccccc2C(=O)N(Cc2ccccc2Cl)[C@H]1c1ccc(CO)cc1	3.19	1.17	0.36	0.381	1.33	1.04	2.35	0.753	-0.0431	-1.27 (inactive)
COCCOC(=O)N1C(=O)[C@@]2(c3cc(C#CCCO)ccc31)[C@H](C(N)=O)[C@H]1C(=O)O[C@H](c3ccccc3)[C@H](c3ccccc3)N1[C@@H]2c1ccc(O)cc1	-0.0637	-0.469	-0.167	0.141	-0.15	0.0091	0.0757	-0.431	0.115	-0.381 (inactive)
CN(C)CCCCCCNC(=O)[C@H]1C[C@H]2C(=O)N3CCC[C@H]3C(=O)N2[C@H]1c1ccc(O)cc1	2.74	1.24	1.03	0.678	1.34	1.48	-0.727	1.39	0.622	-0.171 (inactive)

SMILES	composite z-score [1]	composite z-score [2]	composite z-score [3]	composite z-score [4]	composite z-score [5]	composite z-score [6]	z-score [7]	composite z-score (Lefty1)	composite z-score [8]	z-score [9]
C=CCN1C(=O)[C@@]2(CC=C)N=C(c3ccc(OCCCO)cc3)O[C@H]2c2ccccc21	2.12	1.2	0.743	0.576	1.49	1.76	2.66	1.17	0.503	-9.06 (active)
COCCCNC(=O)[C@]1(CCC(=O)OC(C)(C)C)N=C(c2ccc(OCCCO)cc2)O[C@@H]1c1ccccc1CN=[N+]=[N-]	1.3	1.26	0.383	0.197	1.28	1.09	-0.627	0.19	1.13	-1.11 (inactive)
CCOC(=O)C[C@H]1[C@H](OC(=O)c2ccc(C(=O)c3ccccc3)cc2)[C@@H](NC(=O)c2ccc3ccccc3c2)c2cc(OCCCO)ccc2N1C(=O)Cc1ccc(OC)cc1	0.0204	0.542	0.222	0.424	0.288	0.115	0.826	0.199	0.398	0.789 (inactive)
COC(=O)[C@@]1(Cc2ccc(OC)cc2)[C@H]2c3cc(C(=O)N(C)C)n(Cc4ccccn4)c3C[C@H]2CN1C(=O)c1ccccc1	1.57	0.451	1.44	0.547	-0.363	-0.567	0.332	-0.805	1.35	1.6 (inactive)
CN(C)CCCC[C@@H]1NC(=O)[C@H]2C[C@@H](C(=O)NCCCCCCN)[C@@H](c3ccc(O)cc3)N2C1=O	2.07	1.09	0.333	0.977	1.41	1.82	0.462	1.67	1.03	0.498 (inactive)
COC(=O)[C@@]1(Cc2ccc(F)cc2)[C@H]2c3cc(C(=O)N4CCCC4)n(CCCNc4ncc(C(F)(F)F)cc4Cl)c3C[C@H]2CN1C(=O)c1ccccc1	2.47	1.08	0.604	0.817	-0.0084	-0.903	0.742	-0.695	1.03	1.37 (inactive)
C=CCC(OC(C)=O)[C@@H]1[C@@H](N(Cc2ccc(-c3cccc(C(F)(F)F)c3)o2)C(=O)c2ccc(C)cc2)c2cc(OCCCO)ccc2N1C(=O)Cc1ccc2ccccc2c1 (stereo not given in full)	0.357	-1.49	0.0103	0.658	0.107	-0.358	0.71	-0.454	0.234	-0.453 (inactive)
C=C(C)[C@@H]1CC=C(C(O)C2C=CC3C(=O)N(C)C(=O)C3N2Nc2ccccc2)CC1 (stereo not given in full)	-0.243	1.17	0.427	0.262	1.38	1.12	0.54	0.987	1.18	0.485 (inactive)
COC(=O)C(CC#Cc1ccc2c(c1)[C@]1(C(=O)N2)[C@H](c2ccc(OCCO)cc2)N2[C@H](c3ccccc3)[C@H](c3ccccc3)OC(=O)[C@H]2[C@@H]1C(=O)N1CCc2cc(OC)c(OC)cc2C1)C(=O)OC	0.857	1.2	0.343	1	1.41	1.57	-1.26	1.36	0.423	-0.465 (inactive)
CCCC=C(CCC)[C@@H](NC(=O)c1cccs1)c1ccc(C(F)(F)F)cc1	0.51	1.23	-0.201	0.936	0.572	0.0183	0.627	0.735	0.83	-2.34 (inactive)
COC(=O)[C@@]1(Cc2ccc(F)cc2)[C@H]2c3cc(C(=O)N(C)C)n(Cc4ccccc4)c3C[C@H]2CN1C(=O)c1ccccc1	1.38	0.789	-0.109	0.91	0.787	-0.525	0.906	0.0954	1.16	2.14 (inactive)
CC#CC(=O)Oc1ccccc1C=CC(=O)OCC	0.259	0.69	-0.0142	-0.0002	0.036	0.524	-1.04	0.51	0.0601	1.51 (inactive)
CCCCCCc1nc(-c2ccc(OC)nc2)cc2c1[Si](C(C)C)(C(C)C)O[C@H]2c1ccccc1	-0.133	-0.484	0.0202	-0.51	0.885	0.896	-0.959	1.44	0.211	0.974 (inactive)
OCCCC1=CC(c2cccs2)N(Cc2cc3c(cc2Br)OCO3)CC1 (stereo not given)	0.992	0.213	0.585	0.772	0.333	0.076	1.39	0.433	0.929	-0.0407 (inactive)
COc1ccc(C#Cc2ccc3c(c2)[C@]2(C(=O)N3)[C@H](C(=O)Nc3nc4ccccc4s3)[C@H]3C(=O)O[C@H](c4ccccc4)[C@H](c4ccccc4)N3[C@@H]2c2ccc(O)cc2)cc1	0.973	1.24	0.289	0.997	1.38	0.882	-2.22	1.72	1.18	0.0616 (inactive)
O[C@@H](Cc1ccccc1)[C@H]1C2C=CCCC=C2CN1Cc1cccc(Cl)c1 (stereo not given in full)	1.21	1.14	0.184	0.675	1.24	0.688	0.182	1.41	0.593	-1.89 (inactive)

— PubChem BioAssay
